Measured values published in PubChem BioAssay (NCATS).
Results filed as inconclusive are left out. Calls of active or inactive are those of the source. Calls come from the whole dose curve; as a rule, active = well fitted curve in the direction sought with a large enough effect; inconclusive = small, poorly fitted or top-dose-only effect, or another doubt; inactive = no such curve, though single readings can be large; an effect the other way counts as inactive or inconclusive.

Assays:
MCC-26 = test: qHTS assay to identify novel small-molecules to repurpose for Merkel cell carcinoma treatment (AID 1296009); conditions: MCC and control cell lines, CellTiter-Glo viability, 72 h; series mostly up to 46 µM; note: nearly all actives have a fitted effect of over 60% in size
Summary of the method: (§1)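 CellTiter-Glo luminescence after 72 hr compound exposure at 37 degree celsius gave cell viability. Libraries NPC and MIPE were run as 8- and 11-point dose responses; RLUs normalized to DMSO (negative) and no-cell (cytotoxicity) controls.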

MKL-1 = test: as above; conditions: MCC and control cell lines, CellTiter-Glo viability, 72 h; series mostly up to 46 µM
Summary of the method: as §1

MKL-2 = test: as above; conditions: MCC and control cell lines, CellTiter-Glo viability, 72 h; series mostly up to 46 µM
Summary of the method: as §1

NIH3T3 = test: as above; conditions: MCC and control cell lines, CellTiter-Glo viability, 72 h; at 44.8 µM (top of the series) unless noted
Summary of the method: as §1

UISO = test: as above; conditions: MCC and control cell lines, CellTiter-Glo viability, 72 h; series mostly up to 46 µM
Summary of the method: as §1

WaGa = test: as above; conditions: MCC and control cell lines, CellTiter-Glo viability, 72 h; series mostly up to 46 µM
Summary of the method: as §1

C33A = test: Primary qHTS to identify gynecologic anti-cancer compounds using libraries of approved drugs and bioactive compounds (AID 1345084); conditions: Gynecologic cancer cell panel viability, ATPlite luminescence, 48 h; series mostly up to 57.5 µM; note: nearly all actives have a fitted effect of over 55% in size
Summary of the method: (§2)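 In this quantitative HTS, cell killing is estimated from loss of ATP-dependent luciferase light. Cells see five compound concentrations over a 48 h exposure.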

CAOV3 = test: as above; conditions: Gynecologic cancer cell panel viability, ATPlite luminescence, 48 h; series mostly up to 57.5 µM
Summary of the method: as §2

CASKI = test: as above; conditions: Gynecologic cancer cell panel viability, ATPlite luminescence, 48 h; series mostly up to 57.5 µM
Summary of the method: as §2

Es-2 = test: as above; conditions: Gynecologic cancer cell panel viability, ATPlite luminescence, 48 h; series mostly up to 57.5 µM
Summary of the method: as §2

Hek293T = test: as above; conditions: Gynecologic cancer cell panel viability, ATPlite luminescence, 48 h, control line for the selectivity index; series mostly up to 57.5 µM
Summary of the method: as §2

JEG-3 = test: as above; conditions: Gynecologic cancer cell panel viability, ATPlite luminescence, 48 h; series mostly up to 57.5 µM
Summary of the method: as §2

OV90 = test: as above; conditions: Gynecologic cancer cell panel viability, ATPlite luminescence, 48 h; series mostly up to 57.5 µM
Summary of the method: as §2

PA-1 = test: as above; conditions: Gynecologic cancer cell panel viability, ATPlite luminescence, 48 h; series mostly up to 57.5 µM
Summary of the method: as §2

SKOV3 = test: as above; conditions: Gynecologic cancer cell panel viability, ATPlite luminescence, 48 h; series mostly up to 57.5 µM
Summary of the method: as §2

Tov-21-G = test: as above; conditions: Gynecologic cancer cell panel viability, ATPlite luminescence, 48 h; series mostly up to 57.5 µM
Summary of the method: as §2

Tov112D = test: as above; conditions: Gynecologic cancer cell panel viability, ATPlite luminescence, 48 h; series mostly up to 57.5 µM
Summary of the method: as §2

[1] = Drug repurposing screens with cells derived from glioblastoma tumor samples (AID 1345199); conditions: GBM patient neurospheres viability, ATP luminescence, 48 h; note: nearly all actives have a fitted effect of over 40% in size
Summary of the method: (§3)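 Primary testing used CD133+ neurospheres from four GBM patients, seven concentrations, 48 h exposure and ATP-based viability; confirmation added three slower-growing patient lines.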

astro = test: as above; conditions: viability, ATP luminescence, 48 h; series mostly up to 45.9 µM
Summary of the method: as §3

HeLa = test: Primary qHTS to identify gynecologic anti-cancer compounds using libraries of approved drugs and bioactive compounds (AID 1345084); conditions: Gynecologic cancer cell panel viability, ATPlite luminescence, 48 h; series mostly up to 57.5 µM; note: nearly all actives have a fitted effect of over 55% in size
Summary of the method: as §2

[2] = at 45.9 µM (top of the series), tumour line B
[3] = at 45.9 µM (top of the series), tumour line D
[4] = at 46 µM (top of the series), tumour line A
[5] = at 46.1 µM (top of the series), tumour line C
% is set by controls: 0 for no effect and ±100 for the full control effect.

CC(c1cc2ccccc2s1)N(O)C(N)=O (stereo not given)
inactive: Potency (MCC-26) | Potency (MKL-1) | Potency (MKL-2) | outcome (NIH3T3) | Potency (UISO) | Potency (WaGa) | Potency (C33A) | Potency (CAOV3) | Potency (CASKI) | Potency (Es-2) | Potency (Hek293T) | Potency (JEG-3) | Potency (OV90) | Potency (PA-1) | Potency (SKOV3) | Potency (Tov-21-G) | Potency (Tov112D) | activity, negative = cell killing [1, 2] -3.78% | activity, negative = cell killing [1, 3] -20.5% | activity, negative = cell killing [1, 4] -18.2% | activity, negative = cell killing [1, 5] -18.9% | Potency (astro)

O=C(Nc1ccc(F)c(C(F)(F)F)c1)Nc1nnc(-c2ccncc2)s1
inactive: Potency (MCC-26) | Potency (MKL-1) | Potency (MKL-2) | outcome (NIH3T3) | Potency (UISO) | Potency (WaGa) | Potency (C33A) | Potency (CAOV3) | Potency (CASKI) | Potency (Es-2) | Potency (HeLa) | Potency (Hek293T) | Potency (JEG-3) | Potency (OV90) | Potency (PA-1) | Potency (SKOV3) | Potency (Tov-21-G) | Potency (Tov112D)

O=C1CCC(N2C(=O)c3ccccc3C2=O)C(=O)N1 (stereo not given)
inactive: Potency (MCC-26) | Potency (MKL-1) | Potency (MKL-2) | outcome (NIH3T3) | Potency (UISO) | Potency (WaGa) | Potency (C33A) | Potency (CAOV3) | Potency (CASKI) | Potency (Es-2) | Potency (HeLa) | Potency (Hek293T) | Potency (JEG-3) | Potency (OV90) | Potency (PA-1) | Potency (SKOV3) | Potency (Tov-21-G) | Potency (Tov112D) | activity, negative = cell killing [1, 2] -4.2% | activity, negative = cell killing [1, 3] -2.61% | activity, negative = cell killing [1, 4] -6.31% | activity, negative = cell killing [1, 5] 3.21% | Potency (astro)

O=C(C=Cc1ccc(/C=C/C(=O)Nc2ccc(C3=NCCN3)cc2)cc1)Nc1ccc(C2=NCCN2)cc1
inactive: Potency (MCC-26) | Potency (MKL-1) | Potency (MKL-2) | outcome (NIH3T3) | Potency (UISO) | Potency (WaGa)

CNC[C@H](O)c1cccc(O)c1
inactive: Potency (MCC-26) | Potency (MKL-1) | Potency (MKL-2) | outcome (NIH3T3) | Potency (UISO) | Potency (WaGa) | Potency (C33A) | Potency (CAOV3) | Potency (CASKI) | Potency (Es-2) | Potency (HeLa) | Potency (Hek293T) | Potency (JEG-3) | Potency (OV90) | Potency (PA-1) | Potency (SKOV3) | Potency (Tov-21-G) | Potency (Tov112D) | activity, negative = cell killing [1, 2] -2.77% | activity, negative = cell killing [1, 3] 6.94% | activity, negative = cell killing [1, 5] -5.24% | Potency (astro)

Clc1cccc(Cl)c1NC1=NCCN1
inactive: Potency (MCC-26) | Potency (MKL-1) | Potency (MKL-2) | outcome (NIH3T3) | Potency (UISO) | Potency (WaGa) | Potency (C33A) | Potency (CAOV3) | Potency (CASKI) | Potency (Es-2) | Potency (HeLa) | Potency (Hek293T) | Potency (JEG-3) | Potency (OV90) | Potency (PA-1) | Potency (SKOV3) | Potency (Tov-21-G) | Potency (Tov112D) | activity, negative = cell killing [1, 2] 5.06% | activity, negative = cell killing [1, 3] -7.27% | activity, negative = cell killing [1, 4] -29.3% | activity, negative = cell killing [1, 5] 0.125% | Potency (astro)

O=C(O)COCCN1CCN(C(c2ccccc2)c2ccc(Cl)cc2)CC1 (stereo not given)
inactive: Potency (MCC-26) | Potency (MKL-1) | Potency (MKL-2) | outcome (NIH3T3) | Potency (UISO) | Potency (WaGa) | Potency (C33A) | Potency (CAOV3) | Potency (CASKI) | Potency (Es-2) | Potency (HeLa) | Potency (Hek293T) | Potency (JEG-3) | Potency (OV90) | Potency (PA-1) | Potency (SKOV3) | Potency (Tov-21-G) | Potency (Tov112D) | activity, negative = cell killing ([1]; at 20 µM (top of the series), tumour line C) -26.4% | activity, negative = cell killing ([1]; at 21.2 µM (top of the series), tumour line B) -3.42% | activity, negative = cell killing ([1]; at 21.2 µM (top of the series), tumour line D) -18.8% | activity, negative = cell killing ([1]; at 21.3 µM (top of the series), tumour line A) -26.6% | Potency (astro)

CCC(=O)N[C@H]1CC[C@H](C(=O)N(C)c2ccc(-c3nc4ccccc4o3)cc2)C1
inactive: Potency (MCC-26) | Potency (MKL-1)

COCC(=O)NCC=Cc1ccc2ncnc(Nc3ccc(Oc4ccc(C)nc4)c(C)c3)c2c1
inactive: Potency (MCC-26) | Potency (MKL-1)

OC[C@H](Cc1ccccc1)Nc1nc(Oc2ccc3c(c2)CCC3)nc2c1ncn2Cc1ccc(-c2ccccc2)cc1
inactive: Potency (MCC-26) | Potency (MKL-1) | Potency (MKL-2)

Cc1ccccc1C(C(=O)NC1CCCC1)N(C(=O)Cn1cnc2ccccc21)c1cccc(F)c1 (stereo not given)
inactive: Potency (MCC-26) | Potency (MKL-1) | Potency (MKL-2) | outcome (NIH3T3) | Potency (UISO) | Potency (WaGa)

CCn1c(-c2nonc2N)nc2c(C#CC(C)(C)O)ncc(OC[C@H]3CCCNC3)c21
inactive: Potency (MCC-26) | Potency (MKL-1) | Potency (MKL-2) | outcome (NIH3T3) | Potency (UISO) | Potency (WaGa)

CCCc1nc2c(C)cc(-c3nc4ccccc4n3C)cc2n1Cc1ccc(-c2ccccc2C(=O)O)cc1
inactive: Potency (MCC-26) | Potency (MKL-1) | Potency (MKL-2) | outcome (NIH3T3) | Potency (UISO) | Potency (WaGa) | Potency (C33A) | Potency (CAOV3) | Potency (CASKI) | Potency (Es-2) | Potency (HeLa) | Potency (Hek293T) | Potency (JEG-3) | Potency (OV90) | Potency (PA-1) | Potency (SKOV3) | Potency (Tov-21-G) | Potency (Tov112D) | activity, negative = cell killing [1, 2] -13.6% | activity, negative = cell killing [1, 3] -10.2% | activity, negative = cell killing [1, 4] -16.9% | activity, negative = cell killing [1, 5] -10.7% | Potency (astro)

O=C1CCc2cc(OCCCCc3nnnn3C3CCCCC3)ccc2N1
inactive: Potency (MCC-26) | Potency (MKL-1) | Potency (MKL-2) | outcome (NIH3T3) | Potency (UISO) | Potency (WaGa) | Potency (C33A) | Potency (CAOV3) | Potency (CASKI) | Potency (Es-2) | Potency (HeLa) | Potency (Hek293T) | Potency (JEG-3) | Potency (PA-1) | Potency (SKOV3) | Potency (Tov-21-G) | Potency (Tov112D) | activity, negative = cell killing [1, 2] -16.9% | activity, negative = cell killing [1, 3] -10.7% | activity, negative = cell killing [1, 5] -10.2% | Potency (astro)
